Among the data in ChEMBL document CHEMBL4513149, “CO-ADD screening of MMV (CH) - MMV compounds” (2021) are Inhibition values, retold here.

The subject of one experiment is Klebsiella pneumoniae. To be noted: Concentration 20 uM; ASSAY_TEST Inhibition of Bacterial Growth; detection method Absorption (OD600); MEDIA CAMHB; plate type 384well; NBS; CORNING #3640; time 18 hr.
The next experiment deals with Candida albicans. To be noted: 20 µM.
Another experiment relates to Cryptococcus neoformans. The settings on record: Concentration 20 uM; ASSAY_TEST Inhibition of Fungal Growth; detection method Resazurin; Absorption (OD600-OD570); plate type 384well; NBS; CORNING #3640.

The structures appear in SMILES notation. Results with a measured potency or affinity are listed apart.

With `c1ccc(Oc2ccc(-c3cc(N4CCOCC4)[nH]n3)cc2)cc1`, the values for the Inhibition with Klebsiella pneumoniae, with Candida albicans and in the experiment with Cryptococcus neoformans were 8.77%, 5.83% and -7.11%, respectively.
On to `CC(C(=O)N1CCCC1)N1CCN(S(=O)(=O)c2ccc(C(C)(C)C)cc2)CC1` (stereo not given), for which the Inhibition in the experiment on Klebsiella pneumoniae is 0.26%; in the experiment on Candida albicans, 2.42%; in the experiment with Cryptococcus neoformans it was -10.06%.
On to `CC(C)C(C(=O)Nc1ccc(S(=O)(=O)N(C)C)cc1)c1ccc(Cl)cc1` (stereo not given), for which the Inhibition is -12.7% with Klebsiella pneumoniae, 4.83% in the experiment with Candida albicans and -3.24% in the experiment with Cryptococcus neoformans.
With `O=S(=O)(c1ccc(Cl)cc1)N1CCN(C(=S)NCc2ccco2)CC1`, the Inhibition in the experiment on Klebsiella pneumoniae was 5.39%; in the experiment on Candida albicans, 4.22%; in the experiment with Cryptococcus neoformans, -0.21%.
`COc1ccc(-c2nnc3ccc(-c4cccc(C(C)C)c4)cn23)cc1OC`: the Inhibition in the experiment with Klebsiella pneumoniae is -10.87%; with Candida albicans, 15%; with Cryptococcus neoformans, -9.03%.
For `O=C(Nc1ccc(F)c(-c2nc3cc(-c4ccccc4)cnc3[nH]2)c1)N1CCCC1`, the Inhibition in the experiment with Klebsiella pneumoniae is 7.38%; in the experiment on Candida albicans, 49.9%; in the experiment with Cryptococcus neoformans, -3.95%.
Taken in the same sequence, the figures for `COc1cc(OC)cc(C(=O)NCC2Cc3cc(Cl)cc(-c4ccncc4)c3O2)c1` (stereo not given) were 8.14%, 4.34% and -5.78%.
Consider `CC1=Nc2ccc(Cl)cc2C(O)(c2ccc(C)cc2)N1CCN1CCCCC1` (stereo not given), for which the Inhibition was 18.59% in the experiment on Klebsiella pneumoniae, 3.13% in the experiment with Candida albicans and -4.53% in the experiment on Cryptococcus neoformans.
On to `CC1COC2(CCN(c3nc(=O)c4cc(C(F)(F)F)cc([N+](=O)[O-])c4s3)CC2)O1` (stereo not given), for which the Inhibition was 8.31% in the experiment on Klebsiella pneumoniae, 2.39% in the experiment on Candida albicans and -12.38% in the experiment on Cryptococcus neoformans.
As to `CC(C(=O)Nc1ccc2oc(-c3ccncc3)nc2c1)c1ccccc1` (stereo not given), the figures for the Inhibition with Klebsiella pneumoniae, with Candida albicans and in the experiment on Cryptococcus neoformans were 10.68%, 3.28% and -12.41%, respectively.
Turning to `O=C1Nc2ccc(Br)cc2C12NCCc1c2[nH]c2ccccc12` (stereo not given), the Inhibition in the experiment on Klebsiella pneumoniae was 4.49%; with Candida albicans, 2.19%; with Cryptococcus neoformans it was -1.68%.
Consider `COc1ccc(S(=O)(=O)Nc2ccc(CN3CCN(C(=O)c4cccc(C#N)c4)CC3)cc2)cc1`, for which the Inhibition was 6.9% with Klebsiella pneumoniae, 1.12% in the experiment on Candida albicans and -8.14% with Cryptococcus neoformans.
For `CCCn1nnc(NC(=O)COc2ccc(C3CCCCC3)cc2)n1`, the Inhibition in the experiment with Klebsiella pneumoniae was 4.73%; in the experiment with Candida albicans, 21.8%; with Cryptococcus neoformans, -8.36%.
With `COc1cc(C2=NCCN2)ccc1-n1cc(-c2cccc(C3=NCCN3)c2)nn1.O=CO.O=CO`, the Inhibition in the experiment on Klebsiella pneumoniae was determined as 8.01%; with Candida albicans, 2.32%; in the experiment with Cryptococcus neoformans, 7.56%.
Consider `c1ccc2c(c1)CN(CC1CC1)CC1(CCN(Cc3c[nH]c4cnccc34)CC1)O2`, for which the values for the Inhibition in the experiment on Klebsiella pneumoniae, with Candida albicans and in the experiment on Cryptococcus neoformans were 8.97%, 4.16% and -4.09%, respectively.
For `O=C(c1[nH]nc2c1CCCC2)N1CCN(Cc2ccc3c(c2)OCO3)CC1` the same measures were 7.71%, 2.93% and -11.77%.
With `O=C1COCc2ccc(Br)cc2N1Cc1ccc(C(F)(F)F)cc1`, the Inhibition is 17.24% in the experiment with Klebsiella pneumoniae, 8.78% with Candida albicans and -5.61% in the experiment on Cryptococcus neoformans.
On to `COc1ccc(CCN2CCC(NCc3cccc(N(C)C)c3)CC2)cc1`, for which the results for the Inhibition with Klebsiella pneumoniae, with Candida albicans and in the experiment on Cryptococcus neoformans were 7.89%, 3.48% and -2.71%, respectively.
Consider `CNC(=O)C1Cc2ccccc2N1C(=O)Cc1ccc(F)cc1` (stereo not given), for which the Inhibition in the experiment with Klebsiella pneumoniae is 8.26%; with Candida albicans, 3.31%; in the experiment on Cryptococcus neoformans it was -12.98%.
In the case of `COc1ccc(-c2nc(-c3cccc(NC(=O)Cc4ccc(F)cc4)c3)no2)cc1OC`, the Inhibition in the experiment with Klebsiella pneumoniae was 13.72%; with Candida albicans, 23%; in the experiment on Cryptococcus neoformans, -5.03%.
As to `CC(C)C(Oc1cccc2ccccc12)C(=O)O` (stereo not given), the Inhibition in the experiment on Klebsiella pneumoniae is 6.53%; in the experiment on Candida albicans, 8.4%; in the experiment on Cryptococcus neoformans it was 4.84%.
`O=C(Cn1ccnc1[N+](=O)[O-])NCc1ccccc1` [BENZNIDAZOLE]: the Inhibition in the experiment on Klebsiella pneumoniae is 18.48%; in the experiment on Candida albicans it was 2.82%; in the experiment with Cryptococcus neoformans, -2.09%.
Regarding `COc1ccc(-c2cnc3ccc(NCc4ccc(S(N)(=O)=O)cc4)nn23)cn1`, the Inhibition was 16.22% in the experiment with Klebsiella pneumoniae, 4.45% in the experiment with Candida albicans and -9.08% with Cryptococcus neoformans.
Take `CCOc1ccccc1C(=O)Nc1cccc(-c2nc3ncccn3c2C)c1`: the Inhibition with Klebsiella pneumoniae was 11.04%; in the experiment with Candida albicans, 6.34%; in the experiment with Cryptococcus neoformans, -7.75%.
For `O=C(C(Cc1c[nH]c2ccccc12)NS(=O)(=O)c1ccc(Cl)cc1)N1CCCCC1` (stereo not given) the same measures were 4.11%, 2.45% and -6.5%.
On to `CCc1nc2ccc(Cl)cn2c1C(=O)NCc1ccc(N2CCC(c3ccc(OC(F)(F)F)cc3)CC2)cc1` [TELACEBEC], for which the results for the Inhibition in the experiment on Klebsiella pneumoniae, with Candida albicans and in the experiment with Cryptococcus neoformans were 18.33%, 2.34% and -3.29%, respectively.
For `COc1cccc(NC(=O)c2c(NC(=O)c3cccnc3)sc3c2CCC3)c1`, the figures for the Inhibition with Klebsiella pneumoniae, with Candida albicans and with Cryptococcus neoformans were 13.46%, 9.13% and -5.87%, respectively.
On to `Cc1cc(C)nc(-n2nc(C)cc2Nc2ccccc2)n1`, for which the results for the Inhibition in the experiment with Klebsiella pneumoniae, in the experiment on Candida albicans and in the experiment on Cryptococcus neoformans were 15.33%, 11.7% and 39.43%, respectively.
Take `CC1CC1C(=O)NC1CCN(CC2(c3ccccc3)CCCCC2)CC1` (stereo not given): the figures for the Inhibition in the experiment on Klebsiella pneumoniae, in the experiment on Candida albicans and with Cryptococcus neoformans were 16.4%, 3.19% and -6.72%, respectively.
Take `NCCC(O)C(=O)N[C@@H]1C[C@H](N)[C@@H](OC2O[C@H](CN)[C@@H](O)[C@H](O)[C@H]2O)[C@H](O)C1OC1O[C@H](CO)[C@@H](O)[C@H](N)[C@H]1O.O=S(=O)(O)O.O=S(=O)(O)O` (stereo not given in full): the Inhibition with Klebsiella pneumoniae was 11.78%; in the experiment with Candida albicans, 2.46%; in the experiment on Cryptococcus neoformans it was -2.57%.
